# Screening results from PubChem.
# Compounds with a hit are over-represented: about 15% of the library has one in this group of screens.
# TDP1 cell CPT = qHTS for Inhibitors of human tyrosyl-DNA phosphodiesterase 1 (TDP1): qHTS in cells in presence of CPT; AID 686979, 2013; chicken DT40 Tdp1-/-;hTDP1 cells + 20 nM CPT, ATP luminescence, 48 h; Potency, µM (doses to about 46.2 µM), without a hit: at the top dose activity change, negative = growth inhibition, most hits filed as inhibitors; actives 12% (n = 420,000); further: nearly all actives have a fitted effect of over 55% in size
#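 Chicken DT40 Tdp1-/- cells stably complemented with human TDP1 were seeded at 400 cells/well in medium containing 20 nM camptothecin, exposed to pin-transferred compounds, and grown at 37 °C for at least 48 hr. Viability was read as ATP luminescence.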
# ELG1 DNA repair = qHTS screen for small molecules that inhibit ELG1-dependent DNA repair in human embryonic kidney (HEK293T) cells expressing luciferase-tagged ELG1. HEK293T ELG1-luciferase reporter, luminescence, 16 h; DNA damage induced by 5-fluorouridine. actives 2.3% (n = 330,000). Potency, µM (series often up to 46.1 µM), without a hit: top-dose activity change, negative = inhibition, most hits filed as inhibitors; further: nearly all actives have a fitted effect of over 55% in size
#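 In this reporter screen, reduction of luminescence relative to DMSO vehicle indicated activity. Compounds and 5-fluorouridine were added together to 2,000 cells per well, incubated for 16 hr at 37 °C, then developed with ONE-Glo.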
# TDP1 cell noCPT = qHTS for Inhibitors of human tyrosyl-DNA phosphodiesterase 1 (TDP1): qHTS in cells in absence of CPT; DT40 Tdp1-/- hTDP1 cells, no CPT, ATP luminescence, 48 h; Potency, µM (titrated, usually from 46.2 µM), inactives show at the top dose activity change, negative = growth inhibition, usual class: inhibitors; AID 686978, 2013; actives 15% (n = 420,000); further: nearly all actives have a fitted effect of over 55% in size
#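 No-CPT arm: Tdp1-/-;hTDP1 DT40 cells (400/well) plus compounds, incubated ≥48 hr at 37 °C. Readout CellTiter-Glo luminescence.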
# Gal4-VP16 FLuc = VP16 counterscreen qHTS for inhibitors of ROR gamma transcriptional activity; Drosophila S2 Gal4-VP16 UAS-luciferase, luminescence, 20 h; Potency, µM (series often up to 53.6 µM), without a hit: at the highest dose activity, negative = inhibition, hits mostly inhibitors; actives 3.5% (n = 310,000);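 further: Gal4-VP16 expression switched on by copper sulfate through the metallothionein promoter; nearly all actives have a fitted effect of over 50% in size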
# 12-LOX inh = Primary qHTS assay for inhibitors of human arachidonate 12S-lipoxygenase (ALOX12): Round 2. Polyunsaturated fatty acid lipoxygenase ALOX12 (Homo sapiens), P18054. purified 12hLO, xylenol orange hydroperoxide absorbance. Potency, µM (top dose mostly 108 µM), inactives show at the top dose activity change, negative = inhibition, most hits filed as inhibitors. actives 1.1% (n = 580,000). AID 1671190, 2021
#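 Purified human 12hLO at 150 nM in 25 mM Hepes, 0.01% Triton X-100, pH 7.0, preincubated 15 min at room temperature with compound. Reaction started with 40 uM arachidonic acid, 30 min at room temperature. Hydroperoxide measured by Fe-xylenol orange, 573/405 nm absorbance ratio.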
# RORg inh = qHTS for inhibitors of ROR gamma transcriptional activity; Nuclear receptor ROR-gamma (Mus musculus), P51450; Drosophila S2 Gal4-RORgamma UAS-luciferase reporter, 20 h; Potency, µM (titrated, usually from 53.6 µM), for inactives: top-dose activity change, negative = inhibition, actives largely listed as inhibitors; actives 5.4% (n = 310,000); AID 2551, 2010; further: nearly all actives have a fitted effect of over 60% in size
# Target sequence (P51450 whole entry, looked up, the tested form may be a part): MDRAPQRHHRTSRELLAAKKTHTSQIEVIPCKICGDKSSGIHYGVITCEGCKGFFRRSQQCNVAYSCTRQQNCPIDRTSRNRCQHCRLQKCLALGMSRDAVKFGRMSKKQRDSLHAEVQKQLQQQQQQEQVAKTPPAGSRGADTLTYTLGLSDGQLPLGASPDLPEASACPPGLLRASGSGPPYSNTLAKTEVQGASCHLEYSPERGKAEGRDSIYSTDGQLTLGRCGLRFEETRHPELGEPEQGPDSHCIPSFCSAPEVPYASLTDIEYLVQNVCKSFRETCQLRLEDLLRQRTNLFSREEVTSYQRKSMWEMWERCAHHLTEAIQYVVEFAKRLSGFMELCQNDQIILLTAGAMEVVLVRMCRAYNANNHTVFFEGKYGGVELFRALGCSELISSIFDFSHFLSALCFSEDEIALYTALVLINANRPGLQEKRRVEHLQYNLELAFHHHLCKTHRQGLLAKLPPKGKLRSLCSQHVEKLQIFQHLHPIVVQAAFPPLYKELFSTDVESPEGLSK
#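 Read-out: Photinus luciferase luminescence; inhibitors lower reporter signal. Insect Schneider cells with Gal4-ROR gamma fusion under metallothionein promoter, UAS reporter; 700 uM final copper sulfate induction, 20 hr, ambient temperature.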
# Starred values were filed as active, the others as inactive; u = inconclusive; x = not tested or not shown; [ ] = remark or other dose. The call rests on the fitted dose curve; in most records, active means well fitted curve in the direction sought with a large enough effect; inconclusive means small, poorly fitted or top-dose-only effect, or another doubt; inactive means no such curve, though single readings can be large; an effect the other way counts as inactive or inconclusive. On the % scale 0 is the no-effect control and ±100 the full control effect; potency means the concentration at half of the fitted maximal effect.
SMILES,TDP1 cell CPT,ELG1 DNA repair,TDP1 cell noCPT,Gal4-VP16 FLuc,12-LOX inh,RORg inh
Cc1cccc(NC(=S)NCc2ccc3c(c2)cc(C)n3C)c1C,12µM*,26µM*,15µM*,-17%,35µM*,2%
COc1ccc(C23CC4CC(CC(C4)C2)C3)cc1C(=O)NCCN(C)C,21µM*,-17%,8.2µM*,u,u,u
O=C(NC(c1ccc(F)cc1)c1ccc2ccccc2n1)C1CCN(CCOc2ccc(Cl)cc2)CC1 (stereo not given),21µM*,x,21µM*,x,u,x
N#C/C(=C(/O)COc1ccc(Br)cc1)c1nnc2n1CCCCC2,-5%,6%,9%,u,2%,-21%
COc1ccc(Cl)cc1NC(=O)CCC1CCCN(C(=O)c2ccoc2C)C1 (stereo not given),x,x,x,x,19%,x
O=C(Cn1c(=O)c2c(ncn2Cc2ccccc2)n(Cc2ccccc2)c1=O)NCc1ccco1,x,x,x,x,3%,x
Cc1ccc(S(=O)(=O)CNC(=S)c2cccc(Cl)c2)cc1,-9%,-9%,u,u,10µM*,22µM*
COc1ccc(NC(=O)CN(C)C(=O)c2ccc(-c3cc(Cl)ccc3Cl)o2)cc1,x,x,x,x,-10%,x
O=C(NC1CCCCC1)c1ccc2ccccc2c1O,u,x,15µM*,x,-15%,x
CO/N=C/NC(=O)NOCc1ncc(C(F)(F)F)cc1Cl,-10%,0%,0%,-6%,0%,14%
COc1ccc(C(=O)N2C[C@@H](Oc3cccnc3)C[C@H]2C(N)=O)c(OC)c1,x,x,x,x,1%,x
Cc1cccc(N2CCN(C(=O)c3ccc4c(c3)N(Cc3cccc(Cl)c3)C(=O)c3ccccc3S4=O)CC2C)c1 (stereo not given),5.8µM*,x,6.5µM*,x,-28%,x
CC(NC(=O)c1ccc(Cl)cc1)C(=O)NCc1cnn(-c2ccccc2)c1 (stereo not given),x,x,x,x,-4%,x
Cc1c(Cl)cccc1Nc1nc(N)nc(CN2CCc3ccccc3C2)n1,-15%,-24%,-14%,-28%,-17%,39%
COc1ccc(-c2nc(CC3CCN(C(=O)c4n[nH]c(=O)c5ccccc45)C3)no2)cc1 (stereo not given),x,x,x,x,53%,x
CN(C)c1cc(N2CCCC(NC(=O)COc3ccccc3)C2)ncn1 (stereo not given),x,x,x,x,39%,x
COc1cccc(C2Cn3nnc(-c4nc(-c5ccc(Cl)cc5)no4)c3CO2)c1 (stereo not given),x,x,x,x,30%,x
CC(=O)Nc1ccc(NC(=S)Nc2ccc(Br)cc2)cc1,13%,u,3%,1%,-23%,-22%
CCc1ccc2[nH]c(=O)c(C3C(C#N)=C(N)Oc4c3ccc3cccnc43)cc2c1 (stereo not given),12µM*,12µM*,8.2µM*,-6%,-30%,u
COc1ccc(-n2nc(C(=O)NCc3ccco3)c3c4ccccc4n(C)c3c2=O)cc1Cl,u,u,10µM*,x,-17%,8%[0.365 µM]
CCOC(=O)c1cnc2c(ccc3ccccc32)c1Nc1cccc(Cl)c1,-5%,x,-20%,x,-18%,x
CNc1nc(-c2ccccc2)[n+](-c2ccc(C)cc2)s1,3.3µM*,-7%,5.2µM*,7.1µM*,7.1µM*,7.9µM*
CC1(Oc2ccc(CC#N)cc2)CCN(Cc2ccc(-n3ccnc3)cc2)C1 (stereo not given),u,x,13µM*,x,u,x
CC1CCN(C(=O)Cn2c(=O)n(CCCCCC(=O)NCc3ccccc3Cl)c(=O)c3sccc32)CC1,u,x,10µM*,x,2%,x
